Measured values reported in PubChem BioAssay (NCI).
The panel holds about 83,000 compounds, 20% with a hit somewhere; the sample as a whole holds those more often.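 Results are percent growth after 48 hours of single-concentration exposure. 100 means growth as in untreated cells, lower positive values show inhibition; negative values down to -100 show cell death.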 A number with no mark means an inactive call. Activity calls are given as the source filed them. Rule for the calls: active = growth percent below 10; inactive = the rest.

How the values were obtained:
Assay in all cases: NCI-60 one-dose screen, 48 h (100 = growth as untreated, 0 = no growth, -100 = all killed)
Conditions in all cases: 10 µM unless noted
[1] = test system: SK-MEL-2 melanoma
[2] = test system: EKVX NSCLC
[3] = test system: SN12C renal
[4] = test system: UO-31 renal
[5] = test system: TK-10 renal
[6] = test system: ACHN renal
[7] = test system: CAKI-1 renal
[8] = test system: A498 renal
[9] = test system: CCRF-CEM leukemia
[10] = test system: MOLT-4 leukemia
[11] = test system: SR leukemia
[12] = test system: RPMI-8226 leukemia
[13] = test system: OVCAR-5 ovarian
[14] = test system: OVCAR-4 ovarian
[15] = test system: SK-OV-3 ovarian
[16] = test system: IGROV1 ovarian
[17] = test system: OVCAR-3 ovarian
[18] = test system: HS 578T breast
[19] = test system: NCI/ADR-RES ovarian
[20] = test system: OVCAR-8 ovarian

C#CCOc1ccc(/C=N\Nc2nc(-c3ccc(C)cc3)cs2)cc1OC
growth [1]: 96.1%
growth [2]: 65.3%
growth [3]: 89.2%
growth [4]: 78.3%
growth [5]: 166%
growth [6]: 103%
growth [7]: 115%
growth [8]: 81.2%
growth [9]: 90.4%
growth [10]: 79.5%
growth [11]: 83.2%
growth [12]: 68.3%
growth [13]: 96.8%
growth [14]: 76.8%
growth [15]: 87.6%
growth [16]: 92.3%
growth [17]: 99.3%
growth [18]: 111%
growth [19]: 96.2%

O=C1[C@H]2Cc3c([nH]c4ccccc34)[C@@H](c3c(Cl)cccc3Cl)N2C(=O)CN1C1CCN(CC2CCCCC2)CC1
growth [1]: 111%
growth [2]: 88.2%
growth [3]: 87.8%
growth [4]: 62.6%
growth [5]: 142%
growth [6]: 84.1%
growth [7]: 81.9%
growth [8]: 87.2%
growth [9]: 47.2%
growth [10]: 54.6%
growth [11]: -0.0364% (active)
growth [12]: 66.2%
growth [20]: 99.6%
growth [13]: 97.8%
growth [14]: 101%
growth [15]: 109%
growth [17]: 67.9%
growth [18]: 73.5%

CCCCCc1ccc(S(=O)(=O)Nc2cccc(-c3csc(NCCN4CCN(C)CC4)n3)c2)cc1
growth [1]: 102%
growth [2]: 84.2%
growth [3]: 90.6%
growth [4]: 73.4%
growth [5]: 120%
growth [6]: 89.9%
growth [7]: 83.1%
growth [8]: 85.4%
growth [9]: 16.2%
growth [10]: 11.7%
growth [11]: -6.54% (active)
growth [12]: -21.4% (active)
growth [20]: 94.2%
growth [13]: 94.1%
growth [14]: 84.5%
growth [15]: 92.4%
growth [17]: 68.1%
growth [18]: 87%
growth [19]: 85.7%

COc1ccc([C@H]2[C@H](O)C(=O)N2c2cc(OC)c(OC)c(OC)c2)cc1F
growth [1]: -43.3% (active)
growth [2]: 44.7%
growth [3]: 27.3%
growth [4]: 34.2%
growth [5]: 86.2%
growth [6]: 24.6%
growth [7]: 29.6%
growth [8]: -26.1% (active)
growth [9]: 17.9%
growth [10]: 15.2%
growth [11]: 9.35% (active)
growth [12]: 26.9%
growth [20]: -15% (active)
growth [13]: 27.7%
growth [14]: 67.7%
growth [15]: 30.1%
growth [18]: 3.89% (active)
growth [19]: 8.51% (active)

Cc1ccc(NC(=S)NNC(=S)Nc2ccc(C)cc2)cc1
growth [1]: 109%
growth [2]: 94.5%
growth [3]: 98.1%
growth [4]: 89.9%
growth [5]: 109%
growth [6]: 105%
growth [7]: 102%
growth [8]: 84.1%
growth [9]: 95.6%
growth [10]: 97.5%
growth [12]: 104%
growth [20]: 105%
growth [13]: 104%
growth [14]: 100%
growth [15]: 111%
growth [16]: 103%
growth [17]: 127%
growth [18]: 110%

COc1cccc(N2CCN(c3ncnc4c3[nH]c3ccc(F)cc34)C[C@H]2C)c1
growth [1]: 55%
growth [2]: 50.9%
growth [3]: 71.5%
growth [4]: 31.6%
growth [5]: 95%
growth [6]: 63.2%
growth [7]: 42.9%
growth [8]: 37%
growth [9]: 33.3%
growth [10]: 6.42% (active)
growth [12]: 19.2%
growth [20]: 22%
growth [13]: 91.4%
growth [14]: 28%
growth [15]: 68%
growth [16]: 59.5%
growth [17]: 69.4%
growth [18]: 72.9%
growth [19]: 17%

COc1cc(-c2nnc(SCc3ccc(O)c4ncccc34)n2-c2ccccc2)cc(OC)c1OC
growth [1]: 24.6%
growth [2]: 4.34% (active)
growth [3]: 8.79% (active)
growth [4]: -30.2% (active)
growth [5]: 15.2%
growth [6]: 4.84% (active)
growth [7]: 1.72% (active)
growth [8]: 1.54% (active)
growth [9]: 5.95% (active)
growth [10]: 4.98% (active)
growth [11]: 15.5%
growth [12]: 3.25% (active)
growth [13]: 33.2%
growth [14]: 6.79% (active)
growth [15]: 1.71% (active)
growth [16]: 8.92% (active)
growth [18]: 20.3%
growth [19]: 0.665% (active)

CC1=NC2=NN3C(=NN2C(c2ccccc2)=C1)N=NC(c1ccc(Br)cc1)=C3c1ccc(Br)cc1
growth [1]: 103%
growth [2]: 96%
growth [3]: 101%
growth [4]: 80.1%
growth [5]: 128%
growth [6]: 99.3%
growth [7]: 95.7%
growth [8]: 98.7%
growth [9]: 106%
growth [10]: 99.8%
growth [11]: 102%
growth [12]: 111%
growth [13]: 104%
growth [14]: 108%
growth [15]: 116%
growth [16]: 99.3%
growth [17]: 114%
growth [19]: 119%

CCN(CC)c1ccc2c(c1)Oc1nc(N)c(C#N)c(N)c1C2Sc1ccc(C)cc1 (stereo not given)
growth [1]: -83.2% (active)
growth [2]: -97.2% (active)
growth [3]: -69.7% (active)
growth [4]: -99.7% (active)
growth [5]: -90.6% (active)
growth [6]: -98.8% (active)
growth [7]: -97.9% (active)
growth [8]: -85.2% (active)
growth [9]: -19.7% (active)
growth [10]: -14.2% (active)
growth [11]: -22% (active)
growth [12]: -22.9% (active)
growth [20]: -57.9% (active)
growth [13]: -88.6% (active)
growth [14]: -96.7% (active)
growth [15]: -89.3% (active)
growth [17]: -54% (active)
growth [18]: -18.8% (active)
growth [19]: -17.9% (active)

C=CCn1c(-c2nc3ccc(C(=C(C#N)C#N)c4ccccc4)cc3[nH]2)cc2cc(Br)ccc21
growth [1]: 96.7%
growth [2]: 42.9%
growth [3]: 69%
growth [4]: 51.9%
growth [5]: 94%
growth [6]: 55.6%
growth [7]: 48.8%
growth [8]: 87.7%
growth [9]: 50.5%
growth [10]: 36.4%
growth [11]: 50.5%
growth [12]: 35.7%
growth [13]: 77.5%
growth [14]: 54.5%
growth [15]: 63.9%
growth [16]: 65.1%
growth [18]: 64.4%
growth [19]: 54.2%

CCOc1ccc(C(=O)Nc2ncc(Cc3ccc(F)cc3)s2)cc1
growth [1]: -7.6% (active)
growth [2]: 41.3%
growth [3]: 36%
growth [4]: 41.9%
growth [5]: 57.9%
growth [6]: 37.6%
growth [7]: 38%
growth [8]: 13.9%
growth [9]: 17.3%
growth [10]: 18.7%
growth [11]: 19.6%
growth [12]: 25.5%
growth [20]: 22.1%
growth [13]: 34.1%
growth [14]: 54.1%
growth [15]: 36.2%
growth [18]: 1.23% (active)
growth [19]: 18.2%

c1ccc(C(c2nc3ncncc3[nH]2)N2CSc3nc4ncncc4n3C2)cc1 (stereo not given)
growth [1]: 70.5%
growth [2]: 94.4%
growth [3]: 87.5%
growth [4]: 70.9%
growth [5]: 48.9%
growth [6]: 81.9%
growth [7]: 41%
growth [8]: 96.5%
growth [9]: 32.1%
growth [10]: 23.8%
growth [11]: 84.9%
growth [12]: 29.4%
growth [13]: 62.4%
growth [14]: 27.1%
growth [15]: 23.1%
growth [16]: 77.6%
growth [17]: 38.6%
growth [18]: 77.2%
growth [19]: 44.4%

Cc1ccc(-c2nnc(SCc3ccc(O)c4ncccc34)n2-c2ccccc2)cc1
growth [1]: -0.952% (active)
growth [2]: 10.7%
growth [3]: 15.1%
growth [4]: -12.8% (active)
growth [5]: 7.85% (active)
growth [6]: 8.47% (active)
growth [7]: 9.59% (active)
growth [8]: 26%
growth [9]: 8.76% (active)
growth [10]: 8.15% (active)
growth [11]: 12.1%
growth [12]: 7.99% (active)
growth [13]: 37.5%
growth [14]: 13.8%
growth [15]: 5.69% (active)
growth [16]: 8.07% (active)
growth [17]: 16.2%
growth [18]: -3.23% (active)
growth [19]: 2.09% (active)

COc1cc(Cn2cc3c(c2)-c2onc(CN4CCCC4)c2CC3)cc(OC)c1OC
growth [1]: 101%
growth [2]: 75.9%
growth [3]: 96.7%
growth [4]: 78.1%
growth [5]: 111%
growth [6]: 97.5%
growth [7]: 91.7%
growth [8]: 94.4%
growth [9]: 89%
growth [10]: 91.8%
growth [11]: 97.9%
growth [12]: 88%
growth [13]: 99%
growth [14]: 72.7%
growth [15]: 108%
growth [16]: 101%
growth [17]: 100%
growth [18]: 97.7%
growth [19]: 94.9%

COC(=O)/C=C/c1c(C2(C)NC(=O)c3ccccc3N2)c(=O)oc2ccc(Cl)cc12 (stereo not given)
growth [1]: 93.7%
growth [2]: 88.3%
growth [3]: 87.9%
growth [4]: 67.8%
growth [5]: 108%
growth [6]: 87.4%
growth [7]: 78.2%
growth [8]: 59.3%
growth [9]: 101%
growth [10]: 101%
growth [11]: 108%
growth [12]: 94.7%
growth [13]: 101%
growth [14]: 98.7%
growth [15]: 106%
growth [16]: 68.1%
growth [17]: 102%
growth [18]: 90.9%
growth [19]: 98.3%

O=C(NNc1nc2cc(F)ccc2n2cccc12)c1ccncn1
growth [1]: 26.4%
growth [2]: 11.2%
growth [3]: 21.3%
growth [4]: 18.6%
growth [5]: 31.7%
growth [6]: 13.3%
growth [7]: 16.5%
growth [8]: 14.6%
growth [9]: 8.88% (active)
growth [10]: 11.7%
growth [11]: 8.74% (active)
growth [12]: 16.8%
growth [20]: 18.7%
growth [13]: 45%
growth [14]: -6.78% (active)
growth [16]: 15.5%
growth [17]: 5.01% (active)
growth [18]: 42.8%
growth [19]: 5.87% (active)

O=C1CC(=O)N2CSCN(C(c3ccccc3)c3nc4ncncc4[nH]3)C2=N1 (stereo not given)
growth [1]: 96.6%
growth [2]: 94.3%
growth [3]: 103%
growth [4]: 79.6%
growth [5]: 106%
growth [6]: 99.8%
growth [7]: 93.2%
growth [8]: 85.8%
growth [9]: 108%
growth [10]: 112%
growth [11]: 118%
growth [12]: 107%
growth [13]: 111%
growth [14]: 107%
growth [15]: 113%
growth [16]: 99.3%
growth [17]: 107%
growth [18]: 107%
